# IP6K1 inh – blocks human inositol hexakisphosphate kinase 1; 0.81% of 140,000 active; activity change, % (series mostly up to about 58 µM); Q92551; IP6K1 kinase, ADP-Glo luminescence, 2 h; stronger effect = lower value; AID 1645851; in the data active = activity change below about -25%
#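 ADP-Glo luminescence measures ADP made by human IP6K1 during a 2 h RT reaction with ATP/IP6 (mix at 1.3 mM/130 uM); top library doses 57.5 and 19.1 uM final.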
# KDM5B inh – blocks human KDM5B histone demethylase activity. Q9UGL1. KDM5B demethylase, FDH-coupled NADH fluorescence (FDH is formaldehyde dehydrogenase). Potency, µM (titrated, usually from 57.7 µM), most hits filed as inhibitors. 2.6% of 220,000 active. AID 1347165; active = well fitted inhibition curve with a large enough effect; inconclusive = small, poorly fitted or top-dose-only effect; inactive = no such curve, though single readings can be large or run the other way; note: nearly all actives have a fitted effect of over 70% in size
# Target sequence (Q9UGL1 whole entry, looked up): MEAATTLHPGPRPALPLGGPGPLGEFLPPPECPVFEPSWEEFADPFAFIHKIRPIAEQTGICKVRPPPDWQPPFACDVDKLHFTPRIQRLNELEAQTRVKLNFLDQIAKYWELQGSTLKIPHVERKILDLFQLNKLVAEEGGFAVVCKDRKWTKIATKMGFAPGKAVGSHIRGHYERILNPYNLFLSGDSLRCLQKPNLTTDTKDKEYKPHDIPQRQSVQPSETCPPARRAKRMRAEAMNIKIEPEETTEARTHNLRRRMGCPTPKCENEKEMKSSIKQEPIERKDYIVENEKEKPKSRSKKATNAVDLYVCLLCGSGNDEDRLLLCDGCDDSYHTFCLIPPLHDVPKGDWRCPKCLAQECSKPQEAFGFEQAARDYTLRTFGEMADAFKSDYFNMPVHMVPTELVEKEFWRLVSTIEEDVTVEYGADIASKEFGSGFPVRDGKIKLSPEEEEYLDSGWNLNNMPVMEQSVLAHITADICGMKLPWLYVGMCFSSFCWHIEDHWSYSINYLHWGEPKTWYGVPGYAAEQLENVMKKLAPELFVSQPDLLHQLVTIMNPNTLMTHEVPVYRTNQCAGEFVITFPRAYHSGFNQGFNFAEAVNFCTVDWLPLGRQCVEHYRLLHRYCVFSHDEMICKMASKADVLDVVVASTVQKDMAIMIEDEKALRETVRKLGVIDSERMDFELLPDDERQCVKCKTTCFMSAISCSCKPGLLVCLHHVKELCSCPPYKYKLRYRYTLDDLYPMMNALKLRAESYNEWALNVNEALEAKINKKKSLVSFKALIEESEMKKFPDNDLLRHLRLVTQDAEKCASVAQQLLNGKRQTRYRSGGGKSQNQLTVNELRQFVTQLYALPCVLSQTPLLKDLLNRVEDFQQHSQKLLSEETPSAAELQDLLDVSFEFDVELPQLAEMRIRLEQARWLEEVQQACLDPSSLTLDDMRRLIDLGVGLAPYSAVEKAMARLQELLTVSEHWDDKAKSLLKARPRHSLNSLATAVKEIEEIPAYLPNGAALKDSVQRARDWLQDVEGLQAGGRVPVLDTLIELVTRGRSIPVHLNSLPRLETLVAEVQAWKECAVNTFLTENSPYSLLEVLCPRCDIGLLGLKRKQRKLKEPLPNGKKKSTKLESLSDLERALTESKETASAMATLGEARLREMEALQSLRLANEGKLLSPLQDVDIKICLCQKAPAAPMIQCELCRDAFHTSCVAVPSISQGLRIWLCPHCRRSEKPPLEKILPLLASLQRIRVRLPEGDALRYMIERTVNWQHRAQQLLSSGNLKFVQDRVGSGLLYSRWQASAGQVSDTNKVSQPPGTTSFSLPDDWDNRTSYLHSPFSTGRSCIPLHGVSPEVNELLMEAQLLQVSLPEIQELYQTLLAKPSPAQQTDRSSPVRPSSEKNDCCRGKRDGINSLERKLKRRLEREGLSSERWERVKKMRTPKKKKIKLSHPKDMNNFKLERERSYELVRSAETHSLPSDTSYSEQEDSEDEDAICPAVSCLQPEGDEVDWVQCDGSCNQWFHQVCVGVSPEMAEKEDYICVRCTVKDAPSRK
#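 Inhibition is measured as reduced NADH fluorescence generation from FDH coupling to formaldehyde release. Truncated KDM5BΔAP at 200 nM final acts on H3K4me3 peptide (12.5 µM in substrate mix) in pH 7.5 HEPES buffer with Tween-20, 30 min, room temperature.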
# Numbers stand for hits; 0 = inactive; ? = inconclusive; - = no result shown. Shown are actives, neighbours in structure and some others; about 2.8% of the full set was active somewhere.
SMILES,IP6K1 inh,KDM5B inh
Cc1ccc([S+](=O)([O-])N2CCCC(C(=O)N3CCC(c4nc5ncccc5[nH]4)CC3)C2)cc1 (stereo unspecified),0,-
COc1cccc(CNC(=O)c2cc(C(C)(C)C)nc3c2cnn3C)c1,0,-
CC(C)(C)c1ccccc1NC(=O)c1cnn2c(C(F)F)cc(-c3ccccc3)nc12,0,0
CN(C)C[C@@H]1CN(c2ncccn2)C[C@H]1NC(=O)c1cccc(Cl)c1,0,28µM
CCCNC(=O)c1ccc2c(=O)n(CCc3ccccc3)c(SCC#N)nc2c1,-,0
COc1ccccc1CNC(=O)CCc1nnc2ccc(NCc3ccco3)nn12,-,0
Clc1ccc(Cl)c(-c2ccc(CNCC3CCNCC3)o2)c1,-,0
COc1cccc(C(=O)N2CCN(C(=O)c3ccc(-c4ccc(OC)nn4)cc3)CC2)c1,0,-
COc1ccc(CNC(=O)C[C@@H]2c3nc(NC(=O)c4c(F)cccc4F)sc3C[C@@H]3[C@](C)(CO)[C@H](O)CC[C@]32C)cc1,0,28µM
CN(C)C(=O)NC1CCCN(c2ccc3nnc(-c4ccccc4)n3n2)C1 (stereo unspecified),0,-
O=C(NCc1cccs1)c1ccc2c(c1)n(Cc1cccc(F)c1)c(=O)c1ccnn12,0,28µM
COC(=O)c1ccccc1NC(=O)c1sc2nc(C)cc(C)c2c1NC(=O)c1ccccc1Cl,0,?
Cc1cn2nc(C(=O)NCc3ccccc3F)cc2c(N(C)Cc2ccccc2)n1,0,14.1µM
Cc1cc(CN(C)c2ccc(-c3nc(COc4ccccc4)no3)cn2)on1,0,35µM
O=C(NCC1Cn2cccc2CN1Cc1ccccc1)C1CC1 (stereo unspecified),0,28µM
CC(C)Cc1nc2nccc(-c3ccc(F)cc3)n2n1,0,?
Cc1cc2c(-c3cccc(O)c3)nc(-c3c(C)noc3C)cc2[nH]1,0,0
COc1cc(F)ccc1-c1ccnc2nc(CC(C)C)nn12,0,28µM
CNC(=O)NC(=O)CSc1nnc(-c2ccncc2)n1CC(F)(F)F,-,0
COc1ccc(CN2CC(Cn3cccc3)Oc3ccncc3[S+]2(=O)[O-])cc1 (stereo unspecified),0,-
c1ccc(CSc2ccc(Oc3ccc(SCc4ccccc4)cc3)cc2)cc1,-,0
Cc1cc(C)c(CNC(=O)c2cc(-c3cnn(C)c3)cc3c2OCCN3C)c(=O)[nH]1,0,32µM
COc1ccc(OCC(=O)Nc2ncc(-c3ccc(OC)nc3)c3c2OCC3)cc1,0,0
CCSC1=N/C(=C\c2c(C)cc(C)cc2C)C(=O)S1,-,0
COCCNC(=O)c1cc(-c2ccc(OC)cc2)nc2onc(C3CCCN3)c12 (stereo unspecified),0,?
SMILES,IP6K1 inh,KDM5B inh
Cc1ccc(C(=O)N2CCCn3cc(-c4cccc(C#N)c4)nc32)cc1,0,32µM
O=C(NCc1ccc(Cl)nc1)c1ccc2cncn2c1,0,35.5µM
Cc1cccc(OCCCCn2c(C3CC(=O)N(c4ccccc4Cl)C3)nc3ccccc32)c1 (stereo unspecified),0,?
CN(C)c1ccc(CN2CCNc3cc(Nc4ccccc4)ncc3C2)cc1,0,40µM
CCCCCCCCCCCCSCC(=O)O,-,0
Cn1cc(CN2C[C@@H]3C[C@H](C2)c2ccc(NC(=O)COc4ccccc4)c(=O)n2C3)c2ccccc21,0,28.2µM
CC(C)(C)n1cc(-c2cc(C(=O)N3C[C@H]4CC[C@H]3C4)c3ccccc3n2)cn1,0,32µM
O=C(NCc1ccc(F)cc1)c1nc(-c2ccc(Cl)nc2)c2ccccn12,0,?
Cc1csc(CN2CCCC(c3n[nH]c(=O)n3-c3ccccc3)C2)n1 (stereo unspecified),0,0
O=C(N[C@@H]1CN(c2ncccn2)C[C@H]1CO)c1cccc(Cl)c1,0,?
COc1ccc(OC)c(S(=O)(=O)N2CCC(c3nc(-c4cccn4C)no3)CC2)c1,0,-
O=S(=O)(Nc1cccc(F)c1)c1ccc(-c2cnc(C3CC3)o2)cc1,-,0
O=C(NCC1Cn2cccc2C(=O)N1Cc1ccccc1)C1CC1 (stereo unspecified),0,0
Cc1ccc(C2(O)CCN(C(=O)c3ccc4ncccc4c3)CC2)nc1,0,0
CCOC(=O)c1c(C)[nH]c(NC(=O)Nc2ccc(-c3ccccc3)cc2)c1C,-,0
CC(=O)Nc1ccc(NC(=O)c2ccccc2OCC2CCCO2)cc1Cl (stereo unspecified),-,0
O=C1NC2(CCN(Cc3ccc(OC(F)(F)F)cc3)CC2)COc2ccccc21,0,0
CC(=O)N1CCN(CC(=O)Nc2sc3c(c2C(N)=O)CCCC3)CC1,-,0
CC(C)Cn1nc(C(=O)N2CCCC2c2ccc3c(c2)OCCCO3)c2ccccc2c1=O (stereo unspecified),-,0
O=C(NCc1ccco1)c1ccc2c(c1)n(Cc1ccc(F)cc1)c(=O)c1ccnn12,0,28µM
CCOc1cccc(C(=O)Nc2ccc3oc(-c4ccc(OC)cc4)nc3c2)c1,-,0
COc1ccc(Cl)cc1NC(=O)Cn1c(N2CCC(C)CC2)nc(C)cc1=O,0,28µM
Brc1ccc(-c2nc(-c3ccc4c(c3)OCO4)no2)o1,-,0
O=C(NCc1cc(F)ccc1F)c1cccnc1N1CC2CC(C1)[C@H]1CCCC(=O)N1C2 (stereo partly specified),0,32µM
CCCNc1c(NC(=O)NCC(C)C)c(=O)oc2ccccc12,-,0
SMILES,IP6K1 inh,KDM5B inh
COc1ccccc1-c1cc2c(ccn2C)c(C(=O)NCc2c(C)cc(C)[nH]c2=O)n1,0,35µM
COC[C@@H]1CN(c2cnccn2)C[C@H]1C(=O)NCCc1ccncc1,0,25µM
NC(=O)Nc1cccc([N+](=O)[O-])c1,-,0
CN(C)[C@H]1CCCCN(C(=O)CCc2ccc(-c3ccc(Cl)cc3)[nH]2)C1,0,31.6µM
Cc1nc(CC(=O)N2CCCC3(CCC(=O)N(CCC(C)C)C3)C2)cs1 (stereo unspecified),0,0
O=C(Cc1ccc(F)cc1)Nc1cc(C2CC2)nn1-c1ccccc1,0,-
COc1ccc(CN2CCc3nc(C)nc(-c4ccc(OC)cc4)c3CC2)cc1,0,0
COc1ccc(CN2CCNc3cc(Nc4ccccc4)ncc3C2)cc1,0,?
COc1ccc(CNC(=O)N2CCC(Cc3nc(-c4ccncc4)n[nH]3)C2)cc1 (stereo unspecified),0,0
CN1Cc2ccc(N3CCOCC3)nc2C(C)(C(=O)NCc2ccccc2)C1 (stereo unspecified),0,?
O=[S+]([O-])(NC1CCCN(c2ccc3nnc(-c4ccccc4)n3n2)C1)c1cccc(C(F)(F)F)c1 (stereo unspecified),0,-
Cc1ccc(NC(=O)C2CC(=O)N(c3n[nH]c4cccc(F)c34)C2)cc1 (stereo unspecified),0,20µM
O=C(NC1CCN(c2cc(-c3cccs3)[nH]n2)C1)c1ccc(F)cc1F (stereo unspecified),0,?
O=[S+]([O-])(NC1CCN(c2nc3ncccc3o2)CC1)c1cccs1,0,22µM
CN1CCOc2c(C(=O)NCCc3cnc[nH]3)cc(-c3ccccc3)cc21,0,32µM
CC1=C[C@@H](CN2CCC(C)CC2)[C@H](C(C)C)C[C@H]1Cc1nnc(-c2cccnc2)o1,0,0
Cc1ccc2c(C)c(CCC(=O)N(C)Cc3ccc4c(c3)OCO4)c(=O)oc2c1,-,0
COc1cccc(C(=O)NCCn2ccn3nc(-c4ccc(F)cc4)cc3c2=O)c1OC,0,0
COCCN1C(=O)c2ccccc2C(C(=O)Nc2ccc(OC)cc2)C12CCCC2 (stereo unspecified),0,15.8µM

# Compound activity: PubChem, National Center for Advancing Translational Sciences (NCATS)
